Structures are written as SMILES. About 83,000 compounds went through this panel and 20% of them were active in at least one assay; those are over-represented in the sample as a whole.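 Compound tested at a single concentration for 48 hours in 96-well plates; a percent growth value below 10 was scored as active.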 A number with no mark means an inactive call. Active and inactive are the calls of the source.

This experiment concerns MOLT-4 leukemia. Briefly: NCI-60 one-dose screen, 48 h (100 = growth as untreated, 0 = no growth, -100 = all killed). To be noted: 10 µM unless noted.
For the compound `C=CCn1c(SCC(=O)Nc2ccc(C(=O)/C=C/c3ccc(Cl)cc3)cc2)nnc1-c1c[nH]c2ccccc12`, the growth is 66.4%.
The same measure for `O=C(NNc1nc2cc(F)c(F)cc2n2c(CN3CC4CNCC4C3)ccc12)c1cnccn1` (stereo not drawn): 7% (active).
The same measure for `COc1ccc2c(c1)c(CC(=O)[Se]CC#N)c(C)n2C(=O)c1ccc(Cl)cc1`: 10.8%.
Regarding `O=C(NNc1nc2cc(F)ccc2n2c(CN3CCC(O)C3)ccc12)c1cnccn1` (stereo not drawn), the growth was 3.23% (active).
In the case of `COc1ccc(COc2ccc(/C=C3\C(=O)Nc4ccccc43)cc2OC)cc1`, the growth is 102%.
On to `O=C(NNc1nc2cc(F)ccc2n2c(CO)ccc12)c1cnccn1`, for which the growth is 2.51% (active).
With `N#Cc1cn(Cc2ccc(Cl)cc2Cl)c(C(=O)c2ccc(Br)cc2)c1N`, the growth is 98.9%.
The same measure for `O=C(CN1CCN(c2cc(=O)n(-c3ccccc3)c3ccccc23)CC1)Nc1nc(-c2ccccc2)cs1`: 17.8%; for `COc1ccc(CCOc2cc3c(cc2OC)CCN(C(=O)NCc2cocn2)C3c2ccc(C)cc2C)cc1` (stereo not drawn): 21.8%; for `COc1ccc(Oc2ccc(/C=N/NC(=O)CSc3nc4ccccc4c(=O)n3-c3ccc(Cl)cc3)cc2)cc1`: 61.7%.
For `N#Cc1cccc(CN2CCC3=C(C2)C(=O)N(Cc2ccc(Cl)cc2)C2=NCCCN23)c1`, the growth was 48.3%.
With `O=C(NNc1nc2cc(F)ccc2n2c(CN3CC4CNCC4C3)ccc12)c1cnccn1` (stereo not drawn), the growth is 5.6% (active).
The same measure for `CCOc1ccccc1NC1=C(Cl)C(=O)c2nc(C)ccc2C1=O`: -24.9% (active); for `CCCCCc1ccc(S(=O)(=O)Nc2cccc(-c3csc(NC(=O)CCCCCN4CCN(CCO)CC4)n3)c2)cc1`: 14.7%.
The same measure for `CCOc1ccc(NC2=C(Cl)C(=O)c3nc(C)ccc3C2=O)cc1`: -46.7% (active).
Turning to `COc1cc(/C=C2\C(=O)Nc3ccccc32)ccc1OCc1ccc(Cl)cc1`, the growth was 93.9%.
As to `COc1cc(-c2nc(SCCC(C)C)nc(NNC(=O)c3ccncc3)c2C#N)cc(OC)c1OC`, the growth is 68.7%.
The same measure for `O=C(NNc1nc2cc(F)cc(F)c2n2cccc12)c1cnccn1`: 1.8% (active); for `O=C(CCn1cc[n+](CC(=O)c2ccc(-c3ccccc3)cc2)c1)Nc1cccc2cccnc12`: 84.3%; for `COc1c(N2CC3CCCNC3C2)c(F)cc2c(=O)c(C(=O)N/N=C/c3ccc4c(c3)OCO4)cn(C3CC3)c12` (stereo not drawn): 59.3%.
The same measure for `COc1ccc(/C=C(/C)c2ccc3ccc(OC)cc3[o+]2)c(O)c1`: 34.7%; for `CN(C)CCNC(=O)c1ccc(-c2nc3ccc4[nH]ncc4c3c3c2CCC3)cc1`: 7.28% (active).
The same measure for `COc1ccccc1NC1=C(Cl)C(=O)c2nc(C)ccc2C1=O`: -39% (active); for `CCNC(=O)N1CCc2cc(OC)c(OCCc3ccc(OC)cc3)cc2C1c1ccc(Cl)cc1C` (stereo not drawn): 23.6%.
Consider `Cc1cc2nc(C(Cl)Cl)nc(-c3cccs3)n2n1`, for which the growth is 21.3%.
Turning to `CN(C)CCNC(=O)c1ccc(-c2nc3ccc4[nH]ncc4c3c3c2COCC3)cc1`, the growth is -9.13% (active).
With `CN1CCN(Cc2ccc(NC(=O)c3cncc(C#Cc4cnc5ccc(OCC(C)(C)O)nn45)c3)cc2C(F)(F)F)CC1`, the growth was 5.42% (active).
The same measure for `Nc1ncc(-c2ccc3ncnc(Nc4cccc(Cl)c4F)c3c2)cn1`: 72.3%; for `COc1ccc(/C=C/C(=O)c2cccc(NC(=O)CSc3nc4ccccc4c(=O)n3-c3ccccc3)c2)cc1OC`: 91.1%; for `O=C(NNc1nc2cc(F)ccc2n2c(CN3CCCC3)ccc12)c1cnccn1`: 1.81% (active).
The same measure for `CC/C(=C/c1c(O)cccc1OC)c1ccc2c(OC)cccc2[o+]1`: 104%; for `CS(=O)(=O)Nc1cc(-c2ccc3ncc(C#N)c(NCc4ccccc4F)c3c2)cnc1Cl`: -15.8% (active); for `COc1ccccc1-n1cc(C#N)c(N)c1C(=O)c1ccc(Cl)cc1`: 64.2%.
The same measure for `N=c1c2cc(-c3ccccc3)oc2ncn1/N=C/c1ccc(Cl)cc1`: 88.2%; for `C=CCn1c(SCC(=O)Nc2ccc(C(=O)/C=C/c3cc(OC)c(OC)c(OC)c3)cc2)nnc1-c1c[nH]c2ccccc12`: 2.78% (active).
For `COC(=O)C[Se]C(=O)Cc1c(C)n(C(=O)c2ccc(Cl)cc2)c2ccc(OC)cc12`, the growth was 67.1%.
The same measure for `COc1ccc(NC2=C(Cl)C(=O)c3nc(C)ccc3C2=O)cc1OC`: 69.8%; for `NC(N)=Nc1ccc(Oc2cccc(NC(N)=Nc3ccc(I)cc3F)c2)cc1`: 78.9%.

For the origin of these results see PubChem BioAssay (NCI).
